# SKKanGAS inh: blocks kanamycin growth of S. pyogenes SKKanGAS strain | BacTiter-Glo, 6 h | inhibition, % at 7.5 µM | hit rate 1.3% among 300,000 | AID 1662;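 active means mean replicate score, as percent of positive control median, at least 50; inconclusive means mean below 50 but one replicate at or above 50; inactive means mean and every replicate below 50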;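 further: strain carries kanamycin resistance gene driven by streptokinase promoter and grows in 40 µg/ml kanamycin; loss of luminescence reflects streptokinase promoter inhibition or plain growth inhibition; 0% = median of DMSO wells and 100% = positive control at its reference dose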
# tim10-1 inh: tim10-1 yeast growth inhibition | inhibition, % at 20 µM | hit rate 2.2% among 330,000 | S. cerevisiae tim10-1 ts strain growth, BacTiter-Glo, 24 h;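 active means inhibition of at least 40%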;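 further: mutant grown at 25 °C; 0% = DMSO wells with yeast and 100% = wells holding no yeast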
# TIM10 inh: TIM10 yeast growth inhibition | S. cerevisiae TIM10 strain growth, BacTiter-Glo luminescence, 24 h | inhibition, % at 10 µM | hit rate 1.4% among 330,000;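 active means inhibition of 40% or more at the single tested concentration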;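 further: wild-type TIM10 isogenic control strain grown at permissive 25 °C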
# NLRP3 yeast inh: NALP3 inhibition in yeast | inhibition, % at 10 µM | AID 2825 | Yeast reconstituted NLRP3/ASC/caspase-1, beta-gal luminescence, 24 h | hit rate 0.39% among 330,000;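 active means inhibition of 50% or more; inactive means inhibition below 50%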;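 further: plate controls were induced DMSO wells for no effect and uninduced yeast grown without galactose for full effect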
# PfHsp90 yeast 2: inhibits growth of yeast expressing Plasmodium falciparum Hsp90 | inhibition, % at 9.4 µM | hit rate 0.32% among 310,000 | AID 504621 | S. cerevisiae expressing PfHsp90, BacTiter-Glo ATP, 48 h; yeast lacking PDR1 and PDR3 efflux regulators;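 active means every replicate shows inhibition above about 80%, whatever the replicate mean, limit read from the data; inconclusive means mean inhibition reaches the set limit but some replicate falls short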;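 further: 0% = DMSO neutral controls and 100% = 20 µM radicicol positive controls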
# tim23-1 inh: inhibits growth of tim23-1 mutant yeast. S. cerevisiae tim23-1 growth, BacTiter-Glo luminescence, 24 h. inhibition, % at 20 µM. hit rate 1.3% among 330,000. AID 463212;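 active means growth inhibition of the mutant yeast at or above 50%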;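 further: temperature-sensitive mutant grown at 25 °C; plate controls were DMSO-treated mutant yeast for no effect and medium wells lacking yeast for full effect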
# Numbers without * were called inactive; ? = inconclusive; . = no result given. In the library only some 4.6% were active in any assay of this set; here they are far more common.
SMILES,SKKanGAS inh,tim10-1 inh,TIM10 inh,NLRP3 yeast inh,PfHsp90 yeast 2,tim23-1 inh
Cc1ccc(NC(=O)CSc2ncn[nH]2)c([N+](=O)[O-])c1,.,7,-2,7,2,8
Cc1ccc2nc(Nc3nc(C)cc(-c4ccccc4)n3)[nH]c(=O)c2c1,86*,-1,9,27,11,-15
CO/N=C(/C(=O)N[C@@H]1C(=O)N2C(C(=O)O)=CCS[C@H]12)c1cnc(N)s1,99*,.,.,.,.,.
O=[N+]([O-])c1cc(/C=N/Nc2nc3ccccc3[nH]2)c(O)cc1O,97*,.,.,.,.,.
O=C(Nc1ccncc1)Nc1cccc(Cl)c1,-2,-26,11,8,23,-7
CN1C(=O)/C(=C\c2ccccc2OCc2ccccc2)SC1=S,2,16,-17,10,7,4
Cc1ccc(NC(=O)/C(C#N)=C/c2ccccc2C(F)(F)F)cc1,-3,34,30,5,-18,13
CCC1CCCCN1CCCNC(=O)c1ccc(CS(=O)(=O)c2ccccc2OC)o1 (centres undefined),-1,-1,-2,14,-22,-12
COC(=O)c1c(NC(NC(=O)C(C)C)C(Cl)(Cl)Cl)sc2c1CCCC2 (centres undefined),58*,-5,26,6,9,17
O=C(O)c1ccccc1C=NNc1ccccn1,.,.,.,.,7,.
CCC1CCCCN1S(=O)(=O)c1ccc(C(=O)Nc2nnc(C3=COCCO3)o2)cc1 (centres undefined),79*,0,-4,-3,-6,1
COc1ccc(-c2coc3c(C)c4oc(=O)c(CCC(=O)O)c(C)c4cc23)cc1,53*,-1,18,-6,30,20
CCOc1ccc(S(=O)(=O)N(CC)CC(=O)NCc2cccnc2)cc1,8,4,-15,5,-4,1
O=C(O)c1ccc(Nc2nc(-c3ccc([N+](=O)[O-])cc3)nc3ccccc23)cc1,29,-8,-9,22,-32,-7
CC(=O)Nc1ccc2nc(NC(=O)c3ccc([N+](=O)[O-])o3)sc2c1,20,-5,-3,-9,-5,-12
O=[N+]([O-])c1cccc(SSc2cccc([N+](=O)[O-])c2)c1,.,.,.,.,110*,.
C[C@]12CC[C@@H]3c4ccc(OC(=O)c5ccccc5)cc4CC[C@H]3[C@@H]1CC[C@@H]2O,84*,25,12,27,-30,39
Brc1ccccc1OCCCOc1cccc2cccnc12,41,11,35,19,-20,41
CC(C)N1C(=O)/C(=C\c2nc3ccccc3c(=O)[nH]2)c2ccccc21,.,.,.,.,98*,.
O=C(Cc1c(F)cccc1Cl)OCN1C(=O)c2ccccc2C1=O,10,5,-9,20,-8,5
Cc1ccc(Cl)c(OCC(=O)Nc2ccc(S(=O)(=O)NC3=NCCCCC3)cc2)c1,45,-7,-3,18,-11,-3
CCN1C(=O)/C(=C\c2ccc(-c3ccc([N+](=O)[O-])cc3OC)o2)SC1=Nc1cccc(C(=O)O)c1,56*,.,.,.,-15,.
CC(C)c1c(C(=O)N/N=C/c2cccc(OCc3ccc(F)cc3)c2)nnn1-c1nonc1N,87*,36,7,14,13,21
CCC(=O)NC(c1cccs1)c1cc([N+](=O)[O-])c2cccnc2c1O (centres undefined),47,22,12,24,2,28
CCCn1c(N)c(C(=O)CSc2ncnc3sccc23)c(=O)n(C)c1=O,.,6,-5,16,.,-2
SMILES,SKKanGAS inh,tim10-1 inh,TIM10 inh,NLRP3 yeast inh,PfHsp90 yeast 2,tim23-1 inh
NNC(=O)c1cc(NS(=O)(=O)c2cccs2)cc(NS(=O)(=O)c2cccs2)c1,.,-6,1,11,.,11
COc1ccc(Oc2cn[nH]c2-c2ccc(OCC(=O)NN)cc2O)cc1,88*,21,-3,8,-8,13
O=C(NNC(=S)Nc1ccc(Cl)c(Cl)c1)c1ccccn1,102*,-3,3,16,-53,18
c1ccc(Oc2nc(Oc3ccccc3)nc(N3CCOCC3)n2)cc1,4,40,6,14,10,27
CC(=O)OC(c1nc2ccccc2c(=O)n1C1CC2(OC1=O)c1ccccc1N1C(=O)C(C)(C)N(O)C12)C(C)C (centres undefined),12,18,5,17,-17,20
O=C(Nc1ccccc1Cl)c1ccc(Cl)cc1Cl,9,-3,4,-4,-6,3
O=C1C2C3C=CC(CNS(=O)(=O)c4ccccc4)(O3)C2C(=O)N1c1ccc(Cl)cc1 (centres undefined),-13,38,8,6,105*,35
COC(=O)c1ccc(C(C(=O)NC2CCCCC2)N(Cc2ccc(F)cc2)C(=O)Cc2cccs2)cc1 (centres undefined),18,15,-6,9,-1,8
COc1cccc(C2C3=C(N=c4s/c(=C\c5ccc(OCC(=O)O)cc5)c(=O)n42)c2ccccc2CC3)c1 (centres undefined),102*,22,12,15,.,13
OCCOCCn1c(C2CCCN2c2nc(-c3ccc(F)cc3)cs2)nc2cc(Cl)c(Cl)cc21 (centres undefined),33,1,0,18,110*,-4
O=C(N/N=C/C=C/c1ccco1)c1cnccn1,-2,-18,6,28,29,-6
Cc1ccc2nc(N/C(=N/S(=O)(=O)c3ccc(F)cc3)c3ccccc3)sc2c1,51*,13,12,-24,14,18
O=c1c2c([N+](=O)[O-])cc([N+](=O)[O-])cc2sn1Cc1ccccc1,85*,7,17,38,-24,22
O=C(CSc1n[nH]c(-c2ccccn2)n1)Nc1cccc(Cl)c1,-7,22,12,19,8,18
O=C(CN1c2ccccc2Sc2ccccc21)NNC(=S)Nc1ccc(Cl)cc1Cl,111*,26,10,15,-21,3
CC1(C)S[C@@H]2[C@H](NC(=O)COc3ccccc3)C(=O)N2C1C(=O)OCC1CCCCC1 (some centres undefined),64*,28,20,-3,.,30
CC(=O)O[C@H]1CC[C@]2(C)[C@H]3CC=C4[C@@H]5[C@@H](C)[C@H](C)CC[C@]5(C(=O)O)CC[C@@]4(C)[C@]3(C)CC[C@H]2C1(C)C,107*,17,-1,2,.,11
CN1C(=O)/C(=N/OC(=O)c2ccccc2)c2ccccc21,5,-25,19,7,137*,-20
Cc1ccc(CN(C)C(=O)CN2C(=O)NC(c3ccccc3)(c3ccccc3)C2=O)c(C)c1,.,10,17,18,1,38
Cc1ccc2nc(N/N=C/c3ccccc3F)nc(-c3ccccc3)c2c1,106*,0,3,20,-58,27
COc1ccccc1NS(=O)(=O)c1cccc(C(=O)NCC(c2ccco2)N(C)C)c1 (centres undefined),-5,5,-1,11,16,7
CSc1nsc(/C=C/Nc2ccc(C(=O)O)cc2)c1C#N,39,38,28,3,15,39
